What all share (details): concentration: 1 μM, replicates: in singlicate; n = 1
In experiment [1] the test system is MAP3K4.
Experiment [2] concerns MAP4K2.
Experiment [3] concerns MAP4K3.
The test system of experiment [4] is MAP4K4.
The subject of experiment [5] is MAP4K5.
Experiment [6] relates to MAPKAPK2.
Experiment [7] deals with MAPKAPK5.
The test system of experiment [8] is MARK1.
Experiment [9] relates to MARK2.
The test system of experiment [10] is MARK3.
Experiment [11] deals with MARK4.
For experiment [12], the system named is MAST1.
The subject of experiment [13] is T1, MEK1.
T1 construct: gene MAP2K1

The test system of experiment [14] is T2, MEK2.
T2 construct: gene MAP2K2

Experiment [15] has as its system T3, MEK3.
T3 construct: gene MAP2K3

Experiment [16] deals with T4, MEK4.
T4 construct: gene MAP2K4

Experiment [17] has as its system T5, MEK5.
T5 construct: gene MAP2K5

Experiment [18] has as its system T6, MEK6.
T6 construct: gene MAP2K6

Experiment [19] relates to MELK.
Experiment [20] deals with MERTK.

From article PMC5540273 (PLoS ONE, 2017) come the findings set out here.

Each structure is given as a SMILES string.
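Note: KINOMEscan kinase panel screen.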

As to `O=C1NC(=O)C(c2ccccc2)=C1Nc1cccc(O)c1` [SB-390534], the “%Inh” value in [1] is given as 24%; in [2], 26%; in experiment [3] it was 0%; in experiment [4], 1%; in experiment [5], 0%; in experiment [6], 27%. Also, the “%Inh” value in experiment [7] is given as 20%; in [8], 3%; in experiment [9], 9%; in experiment [10] it was 22%; in experiment [11], 0%; in experiment [12] it was 33%. The “%Inh” value in experiment [13] was determined as 16%; in experiment [14], 14%; in experiment [15], 10%; in experiment [16], 12%; in experiment [17], 29%; in experiment [18] it was 0%. Moreover, the “%Inh” value turned out to be 4% in experiment [19] and 9% in experiment [20].
For the compound `COc1ccc(CNC(=O)NC2CCN(c3ccnc(Nc4ccc(F)cc4)n3)C2)cc1` (stereo not drawn) [GSK1379706], the “%Inh” value in experiment [1] amounted to 0%; in experiment [2], 0%; in experiment [3], 0%; in experiment [4], 3%; in [5], 2%; in experiment [6], 24%. Moreover, the “%Inh” value in experiment [7] amounted to 2%; in [8], 0%; in experiment [9] it was 0%; in experiment [10], 4%; in experiment [11] it was 3%; in [12], 53%. In addition, the “%Inh” value in experiment [13] worked out at 29%; in experiment [14], 21%; in experiment [15], 0%; in [16] it was 28%; in experiment [17], 25%; in experiment [18], 12%. Also, the “%Inh” value in experiment [19] is 21%; in experiment [20] it was 39%.
As to `Cn1c(=O)c(F)c(Nc2ccc(I)cc2F)c2c(=O)n(OC[C@H](O)CO)cnc21`, the “%Inh” value in [1] was 27%; in experiment [2] it was 0%; in [3], 0%; in experiment [4] it was 0%; in [5], 5%; in experiment [6], 0%. Also, the “%Inh” value in [7] is 0%; in experiment [8], 0%; in [9], 0%; in experiment [10], 7%; in experiment [11] it was 33%; in experiment [12] it was 37%. Also, the “%Inh” value in experiment [13] is 99.6%; in experiment [14] it was 99.1%; in experiment [15], 0%; in experiment [16] it was 0%; in experiment [17], 0%; in experiment [18] it was 0%. For the same compound, the “%Inh” value in experiment [19] came out at 13%; in experiment [20] it was 5%.
`COc1cc(Nc2ccnc3ccc(C(F)(F)F)cc23)cc(OC)c1OC` [GW577382]: the “%Inh” value in experiment [1] was determined as 7%; in [2], 1%; in experiment [3], 0%; in experiment [4], 15%; in experiment [5], 4%; in experiment [6], 0%. Also, the “%Inh” value in experiment [7] turned out to be 0%; in experiment [8] it was 8%; in experiment [9], 0%; in experiment [10], 0%; in experiment [11], 11%; in experiment [12], 4%. Further, the “%Inh” value in experiment [13] is 14%; in [14], 0%; in experiment [15] it was 0%; in experiment [16] it was 32%; in [17], 50%; in experiment [18], 0%. The entries for the “%Inh” value in [19] and in experiment [20] were 13% and 27%, respectively.
Take `Cc1nnc(-c2ccc(C)c(-c3ccc(C(=O)O)cc3)c2)o1` [GW608005]: the “%Inh” value in experiment [1] was 8%; in [2] it was 0%; in [3], 0%; in experiment [4], 10%; in [5] it was 0%; in experiment [6], 1%. The “%Inh” value in experiment [7] amounted to 0%; in experiment [8], 4%; in experiment [9], 0%; in experiment [10], 0%; in experiment [11] it was 21%; in [12], 0%. In addition, the “%Inh” value in experiment [13] is given as 0%; in [14], 0%; in [15], 0%; in experiment [16] it was 14%; in [17] it was 0%; in experiment [18], 0%. For the same compound, the “%Inh” value amounted to 0% in experiment [19] and 25% in [20].
For `FC(F)(F)c1ccc(-c2ncn(CCCN3CCOCC3)c2-c2ccncc2)cc1` [SB-217780], the “%Inh” value in [1] is given as 7%; in experiment [2], 0%; in experiment [3] it was 0%; in experiment [4] it was 0%; in experiment [5] it was 0%; in experiment [6] it was 12%. Also, the “%Inh” value in [7] is 22%; in experiment [8], 9%; in [9] it was 0%; in [10], 3%; in experiment [11], 20%; in [12], 23%. Further, the “%Inh” value in experiment [13] turned out to be 0%; in [14], 0%; in [15], 27%; in [16], 3%; in experiment [17], 33%; in experiment [18] it was 0%. In addition, the figures for the “%Inh” value in experiment [19] and in experiment [20] were 2% and 0%, respectively.
`CCCNC(=O)Nc1ccc(Oc2ncnc3ccn(C)c23)cc1`: the “%Inh” value amounted to 6% in experiment [1]; 7% in [2]; 0% in experiment [3]; 0% in experiment [4]; 0% in [5]; 7% in [6]. For the same compound, the “%Inh” value in experiment [7] is 0%; in experiment [8], 6%; in experiment [9] it was 6%; in experiment [10] it was 0%; in experiment [11], 9%; in [12] it was 0%. Moreover, the “%Inh” value in experiment [13] came to 0%; in experiment [14], 0%; in experiment [15], 0%; in experiment [16], 10%; in [17], 61%; in experiment [18] it was 14%. Besides, the “%Inh” value in experiment [19] worked out at 7%; in [20], 13%.
`Cc1nn2c(=O)cc(N3CCOCC3)nc2n1Cc1cccc(Cl)c1Cl` [GSK2342769]: the “%Inh” value in [1] was 7%; in experiment [2], 0%; in experiment [3], 0%; in experiment [4], 0%; in [5], 0%; in [6], 15%. Further, the “%Inh” value in [7] was found to be 0%; in experiment [8], 0%; in experiment [9] it was 0%; in [10] it was 0%; in [11], 0%; in [12] it was 2%. Also, the “%Inh” value was 0% in experiment [13]; 0% in experiment [14]; 0% in experiment [15]; 31% in experiment [16]; 0% in experiment [17]; 0% in experiment [18]. For the same compound, the “%Inh” value in experiment [19] worked out at 8%; in experiment [20] it was 10%.
For the compound `Cl.c1ccc(Cn2cnc3cc(Nc4ncnc5ccccc45)ccc32)cc1` [GW272142], the “%Inh” value in [1] worked out at 0%; in experiment [2], 0%; in [3] it was 0%; in experiment [4] it was 0%; in experiment [5] it was 0%; in experiment [6], 15%. Also, the “%Inh” value in [7], in experiment [8], in experiment [9], in experiment [10], in [11] and in [12] was 0% throughout. Moreover, the “%Inh” value in experiment [13] is listed as 0%; in [14], 0%; in experiment [15] it was 0%; in experiment [16], 8%; in experiment [17] it was 56%; in experiment [18], 0%. In addition, the “%Inh” value is listed as 13% in experiment [19] and 10% in [20].
As to `COc1cccc(-n2cnc3c(N)ncnc32)c1` [SKF-97416], the “%Inh” value in experiment [1] was 31%; in experiment [2], 33%; in experiment [3], 0%; in experiment [4] it was 0%; in [5] it was 0%; in experiment [6], 0%. Besides, the “%Inh” value in [7] came out at 1%; in experiment [8], 0%; in experiment [9], 13%; in experiment [10], 37%; in [11] it was 0%; in [12], 59%. For the same compound, the “%Inh” value in [13] is listed as 12%; in experiment [14] it was 12%; in [15], 43%; in experiment [16], 36%; in experiment [17], 80%; in experiment [18] it was 18%. The “%Inh” value in experiment [19] and in [20] was 0% each time.
As to `CN(C)c1cc(-c2ccc3c(N)n[nH]c3c2)nc(N)n1` [GSK2219329], the “%Inh” value in [1] was determined as 0%; in experiment [2] it was 0%; in experiment [3], 0%; in [4], 9%; in experiment [5], 7%; in experiment [6], 0%. Further, the “%Inh” value in experiment [7] worked out at 0%; in [8] it was 0%; in [9] it was 0%; in experiment [10] it was 0%; in experiment [11], 1%; in experiment [12], 0%. In addition, the “%Inh” value worked out at 0% in [13]; 0% in [14]; 0% in [15]; 0% in experiment [16]; 13% in [17]; 8% in experiment [18]. The “%Inh” value in experiment [19] came out at 0%; in experiment [20], 21%.
On to `Nc1ncnc2c1ncn2-c1cccc(F)c1` [SKF-97560], for which the “%Inh” value in experiment [1] is given as 16%; in experiment [2] it was 38%; in experiment [3] it was 0%; in experiment [4] it was 0%; in experiment [5], 0%; in experiment [6], 0%. Moreover, the “%Inh” value is 39% in experiment [7]; 0% in [8]; 0% in experiment [9]; 0% in experiment [10]; 0% in [11]; 19% in [12]. Besides, the “%Inh” value was 34% in [13]; 31% in [14]; 43% in [15]; 22% in experiment [16]; 31% in experiment [17]; 0% in experiment [18]. Also, the “%Inh” value in [19] is listed as 22%; in experiment [20], 24%.
Consider `O=c1cc(N2CCOCC2)nc2n(Cc3ccc(F)c(Cl)c3)ccn12` [GSK2297099], for which the “%Inh” value in [1] was 25%; in [2] it was 0%; in experiment [3] it was 0%; in [4] it was 0%; in [5], 0%; in [6] it was 2%. Moreover, the “%Inh” value in experiment [7], in experiment [8], in experiment [9], in experiment [10], in experiment [11] and in experiment [12] was 0% each time. Also, the “%Inh” value in experiment [13] is reported as 0%; in experiment [14], 0%; in [15], 0%; in experiment [16], 5%; in [17], 1%; in experiment [18], 14%. The “%Inh” value in experiment [19] and in [20] was 0% throughout.
In the case of `Cc1cccc(-c2cc(-c3c[nH]nc3-c3ccccn3)ccn2)c1` [GW679395], the “%Inh” value in [1] was 13%; in experiment [2], 0%; in experiment [3] it was 0%; in [4] it was 0%; in experiment [5], 0%; in experiment [6], 17%. For the same compound, the “%Inh” value in [7], in experiment [8], in experiment [9], in experiment [10], in [11] and in [12] was 0% each time. The “%Inh” value is on record as 0% in [13]; 0% in experiment [14]; 0% in experiment [15]; 36% in experiment [16]; 27% in [17]; 0% in experiment [18]. Besides, the figures for the “%Inh” value in experiment [19] and in [20] were 0% and 12%, respectively.
On to `CCc1ccc(-c2ccc3c(c2)-c2nn(C)cc2S(=O)(=O)N3C)cc1`, for which the “%Inh” value is reported as 1% in experiment [1]; 0% in [2]; 0% in [3]; 19% in [4]; 22% in experiment [5]; 0% in [6]. Moreover, the “%Inh” value stood at 0% in experiment [7]; 24% in [8]; 0% in [9]; 0% in experiment [10]; 16% in experiment [11]; 0% in experiment [12]. The “%Inh” value in experiment [13] was 53%; in experiment [14], 18%; in [15], 17%; in experiment [16] it was 0%; in [17] it was 27%; in experiment [18] it was 0%. Further, the “%Inh” value in [19] and in experiment [20] was 0% throughout.
